This passage reports binding signal results from publication PMC7862700, “An all-to-all approach to the identification of sequence-specific readers for epigenetic DNA modifications on cytosine”.

What all share (experiment): DAPPL (digital affinity profiling via proximity ligation, sequencing); 10 mM Tris-HCl pH 7.5, 50 mM NaCl, 1 mM DTT, 4% glycerol, room temperature, 30 min; GST-TFs on glutathione beads, 16-mer random dsDNA library, 0.1% formaldehyde crosslink after washing; high values mean tight binding
Holding throughout (conditions): protein: recombinant; tags: N-terminal GST; dsDNA, one strand shown

Experiment [1] concerns the target T1, ERF (Homo sapiens, UniProt P50548 1-548).
T1 sequence: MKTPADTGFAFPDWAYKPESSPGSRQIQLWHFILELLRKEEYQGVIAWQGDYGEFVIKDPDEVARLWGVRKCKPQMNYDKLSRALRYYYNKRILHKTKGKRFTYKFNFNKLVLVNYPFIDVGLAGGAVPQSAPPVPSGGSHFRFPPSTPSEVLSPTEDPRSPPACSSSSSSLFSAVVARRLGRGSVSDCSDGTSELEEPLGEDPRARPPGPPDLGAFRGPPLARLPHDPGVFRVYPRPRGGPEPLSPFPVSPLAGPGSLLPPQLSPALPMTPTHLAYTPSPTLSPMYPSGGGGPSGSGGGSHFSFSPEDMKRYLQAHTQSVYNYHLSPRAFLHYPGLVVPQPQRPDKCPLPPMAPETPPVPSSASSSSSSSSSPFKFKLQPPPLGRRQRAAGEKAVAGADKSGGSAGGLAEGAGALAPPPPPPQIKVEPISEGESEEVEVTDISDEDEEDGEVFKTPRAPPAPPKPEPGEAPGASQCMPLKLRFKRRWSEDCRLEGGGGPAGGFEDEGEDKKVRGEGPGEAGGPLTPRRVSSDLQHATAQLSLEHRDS
In outline:
(§1)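 Pools were built from human transcription factors expressed in yeast as GST fusions, captured on glutathione beads and DNA-barcoded, along with a tag-only sample. Incubation with 200 nmole of a 16-mer random double-stranded DNA library lasted 30 min at room temperature in Tris/NaCl/DTT/glycerol buffer, and was followed by washing, 0.1% formaldehyde crosslinking, proximity ligation, PCR amplification and Illumina NextSeq500 sequencing. Binding signal is the quotient of each hexamer's read frequency for a factor and its frequency for the tag-only sample.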

For experiment [2], the target named is T2, ETV3L (Homo sapiens, UniProt Q6ZN32 1-361).
T2 sequence: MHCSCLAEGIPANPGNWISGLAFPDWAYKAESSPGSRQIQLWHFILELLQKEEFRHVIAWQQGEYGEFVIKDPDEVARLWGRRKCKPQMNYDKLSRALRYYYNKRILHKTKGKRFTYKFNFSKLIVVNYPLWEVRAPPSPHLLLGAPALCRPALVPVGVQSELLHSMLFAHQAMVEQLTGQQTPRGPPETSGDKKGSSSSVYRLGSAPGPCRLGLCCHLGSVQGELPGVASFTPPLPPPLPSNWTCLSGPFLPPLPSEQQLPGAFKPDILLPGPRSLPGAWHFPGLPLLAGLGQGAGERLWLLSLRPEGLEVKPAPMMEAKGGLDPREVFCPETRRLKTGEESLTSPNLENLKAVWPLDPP
The method, boiled down:
as §1

The target in experiment [3] is T3, ETS2 (Homo sapiens, UniProt P15036 1-469).
T3 sequence: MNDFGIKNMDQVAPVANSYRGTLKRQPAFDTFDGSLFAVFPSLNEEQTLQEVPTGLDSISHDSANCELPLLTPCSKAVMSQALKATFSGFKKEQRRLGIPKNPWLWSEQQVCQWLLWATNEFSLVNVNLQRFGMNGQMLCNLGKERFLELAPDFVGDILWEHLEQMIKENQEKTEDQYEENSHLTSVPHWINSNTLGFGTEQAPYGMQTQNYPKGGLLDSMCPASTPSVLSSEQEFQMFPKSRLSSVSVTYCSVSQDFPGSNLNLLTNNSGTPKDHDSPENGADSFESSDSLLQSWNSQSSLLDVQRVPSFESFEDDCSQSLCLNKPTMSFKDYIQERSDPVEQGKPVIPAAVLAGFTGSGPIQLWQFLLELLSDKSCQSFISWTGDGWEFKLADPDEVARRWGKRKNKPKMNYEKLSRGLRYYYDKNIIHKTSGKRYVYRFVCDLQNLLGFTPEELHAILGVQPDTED
In outline:
as §1

Experiment [4] deals with T4, SPDEF (Homo sapiens, UniProt O95238 1-335).
T4 sequence: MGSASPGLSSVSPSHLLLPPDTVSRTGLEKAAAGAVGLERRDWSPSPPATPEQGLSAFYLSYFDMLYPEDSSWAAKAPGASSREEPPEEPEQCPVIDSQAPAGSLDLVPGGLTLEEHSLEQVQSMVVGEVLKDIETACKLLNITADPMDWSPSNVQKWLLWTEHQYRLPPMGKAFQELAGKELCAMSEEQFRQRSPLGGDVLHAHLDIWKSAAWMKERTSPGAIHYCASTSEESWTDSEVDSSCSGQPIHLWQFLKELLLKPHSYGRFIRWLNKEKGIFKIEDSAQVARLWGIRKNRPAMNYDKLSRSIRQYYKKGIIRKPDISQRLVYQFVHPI
The method, boiled down:
as §1

Experiment [5] concerns the target T5, ETV7 (Homo sapiens, UniProt Q9Y603 1-341).
T5 sequence: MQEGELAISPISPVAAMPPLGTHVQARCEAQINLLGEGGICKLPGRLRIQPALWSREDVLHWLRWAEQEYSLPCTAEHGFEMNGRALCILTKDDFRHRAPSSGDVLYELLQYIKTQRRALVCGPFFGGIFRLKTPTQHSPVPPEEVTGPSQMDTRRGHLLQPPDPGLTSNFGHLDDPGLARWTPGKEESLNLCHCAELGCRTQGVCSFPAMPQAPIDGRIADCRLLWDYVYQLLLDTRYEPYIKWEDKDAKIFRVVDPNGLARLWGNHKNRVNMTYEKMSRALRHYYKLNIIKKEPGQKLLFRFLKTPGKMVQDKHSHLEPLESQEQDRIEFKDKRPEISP
In outline:
as §1

For experiment [6], the target named is T6, ELF5 (Homo sapiens, UniProt Q9UKW6-2 1-255).
T6 sequence: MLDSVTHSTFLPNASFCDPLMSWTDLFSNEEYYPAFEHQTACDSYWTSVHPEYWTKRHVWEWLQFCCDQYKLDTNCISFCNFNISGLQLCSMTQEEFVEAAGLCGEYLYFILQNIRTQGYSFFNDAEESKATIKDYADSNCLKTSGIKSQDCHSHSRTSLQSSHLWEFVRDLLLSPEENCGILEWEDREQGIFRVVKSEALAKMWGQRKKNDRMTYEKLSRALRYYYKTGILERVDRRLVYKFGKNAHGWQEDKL
The method, boiled down: as §1

Experiment [7] has as its target T7, ETV3 (Homo sapiens, UniProt P41162-2 1-143).
T7 sequence: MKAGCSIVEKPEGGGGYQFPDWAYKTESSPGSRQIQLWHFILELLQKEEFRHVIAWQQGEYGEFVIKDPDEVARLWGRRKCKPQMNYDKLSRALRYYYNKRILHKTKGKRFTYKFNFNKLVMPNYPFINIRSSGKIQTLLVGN
The method, boiled down: as §1

Experiment [8] addresses ETV6 (Homo sapiens, UniProt P41212 1-452). In outline:
as §1

ETV6, sequence (P41212 whole entry): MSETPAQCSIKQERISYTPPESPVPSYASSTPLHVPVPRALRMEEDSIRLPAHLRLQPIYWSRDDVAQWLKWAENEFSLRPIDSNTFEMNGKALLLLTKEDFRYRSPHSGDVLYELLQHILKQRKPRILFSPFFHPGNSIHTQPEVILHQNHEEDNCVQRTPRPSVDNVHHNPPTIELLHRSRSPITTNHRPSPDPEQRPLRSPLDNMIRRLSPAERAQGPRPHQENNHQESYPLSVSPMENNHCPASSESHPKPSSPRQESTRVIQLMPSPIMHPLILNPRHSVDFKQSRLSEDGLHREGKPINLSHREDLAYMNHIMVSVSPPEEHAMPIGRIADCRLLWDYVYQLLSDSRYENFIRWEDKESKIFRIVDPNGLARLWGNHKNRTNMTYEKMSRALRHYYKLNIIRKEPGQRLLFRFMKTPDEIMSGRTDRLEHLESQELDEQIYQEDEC

Turning to CCGATC, the binding signal in experiment [1] is 1.17 fold enrichment (6-mer frequency, TF over GST control); in experiment [2] it was 1.13 fold enrichment (6-mer frequency, TF over GST control); in experiment [3], 1.18 fold enrichment (6-mer frequency, TF over GST control); in experiment [4], 1.22 fold enrichment (6-mer frequency, TF over GST control); in experiment [5], 1.31 fold enrichment (6-mer frequency, TF over GST control); in experiment [6], 1.1 fold enrichment (6-mer frequency, TF over GST control). Further, the binding signal is 1.25 fold enrichment (6-mer frequency, TF over GST control) in experiment [7] and 1.17 fold enrichment (6-mer frequency, TF over GST control) in experiment [8].

Regarding TACAAT, the binding signal in experiment [1] is 1.31 fold enrichment (6-mer frequency, TF over GST control); in experiment [2], 1.25 fold enrichment (6-mer frequency, TF over GST control); in experiment [3], 1.34 fold enrichment (6-mer frequency, TF over GST control); in experiment [4] it was 1.28 fold enrichment (6-mer frequency, TF over GST control); in experiment [5], 1.24 fold enrichment (6-mer frequency, TF over GST control); in experiment [6], 1.24 fold enrichment (6-mer frequency, TF over GST control). In addition, the binding signal is 1.28 fold enrichment (6-mer frequency, TF over GST control) in experiment [7] and 1.26 fold enrichment (6-mer frequency, TF over GST control) in experiment [8].

CTATTA: the binding signal in experiment [1] is 1.08 fold enrichment (6-mer frequency, TF over GST control); in experiment [2], 1.11 fold enrichment (6-mer frequency, TF over GST control); in experiment [3], 1.14 fold enrichment (6-mer frequency, TF over GST control); in experiment [4] it was 1.07 fold enrichment (6-mer frequency, TF over GST control); in experiment [5], 1.07 fold enrichment (6-mer frequency, TF over GST control); in experiment [6] it was 1.1 fold enrichment (6-mer frequency, TF over GST control). Moreover, the binding signal is 1.05 fold enrichment (6-mer frequency, TF over GST control) in experiment [7] and 1.14 fold enrichment (6-mer frequency, TF over GST control) in experiment [8].

TTTACG: the binding signal was 1.22 fold enrichment (6-mer frequency, TF over GST control) in experiment [1]; 1.31 fold enrichment (6-mer frequency, TF over GST control) in experiment [2]; 1.29 fold enrichment (6-mer frequency, TF over GST control) in experiment [3]; 1.26 fold enrichment (6-mer frequency, TF over GST control) in experiment [4]; 1.25 fold enrichment (6-mer frequency, TF over GST control) in experiment [5]; 1.32 fold enrichment (6-mer frequency, TF over GST control) in experiment [6]. Moreover, the binding signal was 1.19 fold enrichment (6-mer frequency, TF over GST control) in experiment [7] and 1.27 fold enrichment (6-mer frequency, TF over GST control) in experiment [8].

For TCATCG, the binding signal in experiment [1] was 1.06 fold enrichment (6-mer frequency, TF over GST control); in experiment [2], 1.08 fold enrichment (6-mer frequency, TF over GST control).

For AAGATA, the binding signal is 1.17 fold enrichment (6-mer frequency, TF over GST control) in experiment [1]; 1.09 fold enrichment (6-mer frequency, TF over GST control) in experiment [2]; 1.1 fold enrichment (6-mer frequency, TF over GST control) in experiment [3]; 1.1 fold enrichment (6-mer frequency, TF over GST control) in experiment [4]; 1.1 fold enrichment (6-mer frequency, TF over GST control) in experiment [5]; 1.07 fold enrichment (6-mer frequency, TF over GST control) in experiment [6]. Besides, the binding signal is 1.11 fold enrichment (6-mer frequency, TF over GST control) in experiment [7] and 1.14 fold enrichment (6-mer frequency, TF over GST control) in experiment [8].

As to TAGATC, the binding signal in experiment [1] was 1.18 fold enrichment (6-mer frequency, TF over GST control); in experiment [2], 1.13 fold enrichment (6-mer frequency, TF over GST control); in experiment [3], 1.13 fold enrichment (6-mer frequency, TF over GST control); in experiment [4], 1.43 fold enrichment (6-mer frequency, TF over GST control); in experiment [5], 1.06 fold enrichment (6-mer frequency, TF over GST control); in experiment [6], 1.02 fold enrichment (6-mer frequency, TF over GST control). Moreover, the binding signal in experiment [7] is 1.09 fold enrichment (6-mer frequency, TF over GST control); in experiment [8] it was 1.02 fold enrichment (6-mer frequency, TF over GST control).

On to TCTATG, for which the binding signal in experiment [1] is 1.07 fold enrichment (6-mer frequency, TF over GST control); in experiment [2], 1.08 fold enrichment (6-mer frequency, TF over GST control); in experiment [3], 1.08 fold enrichment (6-mer frequency, TF over GST control); in experiment [4], 1.05 fold enrichment (6-mer frequency, TF over GST control); in experiment [5], 1.25 fold enrichment (6-mer frequency, TF over GST control); in experiment [6], 1.07 fold enrichment (6-mer frequency, TF over GST control). Besides, in experiment [7], the binding signal was 1.18 fold enrichment (6-mer frequency, TF over GST control).
